# Source: PubChem BioAssay AID1159580 (chemical genetic matrix, 2015)
# Several values for one entry are separate records, joined by “and”; a condition that tells them apart may be missing. Identical values can stand only once. The whole screen tested about 5,500 compounds, of which about 2,000 (36%) were called active. About 18% were inconclusive and are not listed. The list shows a part of the results. Values without a mark were called inactive. Cut-off read from the data, not from the text of the source: active = normalized growth mostly below about 0.91 (no sharp cut-off); inconclusive = no clear call, values can overlap the other calls; inactive = mostly above about 0.92.
# Experiment: chemical genetic growth profiling, strain panel (AID 1159580);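 note: tested at 20 µM; growth read once vehicle control cultures reached saturation at 30 °C; 1 = growth at the plate median or of vehicle wells; lower values mean less growth of the strain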
# Conditions: S. cerevisiae deletion strains, growth OD
structure (smiles),measurement,setting,value
C[C@H](CCC(=O)O)[C@H]1CCC2C3C(CC[C@@]21C)[C@@]1(C)CC[C@@H](O)C[C@H]1C[C@@H]3O (stereo partly specified),normalized growth,"locus YAL013W, strain DEP1, stronger effect = lower value",0.984
same,normalized growth,"locus YAL021C, strain ccr4, stronger effect = lower value",1.02
same,normalized growth,"locus YAL026C, strain drs2, stronger effect = lower value",0.997
same,normalized growth,"locus YAL030W, strain snc1, stronger effect = lower value",0.983
same,normalized growth,"locus YBL061C, strain skt5, stronger effect = lower value",0.986
same,normalized growth,"locus YBR009C, strain hhf1, stronger effect = lower value",1.03
same,normalized growth,"locus YBR021W, strain FUR4, stronger effect = lower value",0.988
same,normalized growth,"locus YBR023C, strain chs3, stronger effect = lower value",0.987
same,normalized growth,"locus YBR171W, strain sec66, stronger effect = lower value",0.961
same,normalized growth,"locus YBR229C, strain ROT2, stronger effect = lower value",0.985
same,normalized growth,"locus YBR231C, strain swc5, stronger effect = lower value",0.996
same,normalized growth,"locus YBR279W, strain paf1, stronger effect = lower value",1
same,normalized growth,"locus YCL011C, strain gbp2, stronger effect = lower value",1.02
same,normalized growth,"locus YCL016C, strain dcc1, stronger effect = lower value",1.04
same,normalized growth,"locus YCL029C, strain bik1, stronger effect = lower value",0.963
same,normalized growth,"locus YCL069W, strain vba3, stronger effect = lower value",0.991
same,normalized growth,"locus YCR088W, strain abp1, stronger effect = lower value",0.989
same,normalized growth,"locus YDL005C, strain med2, stronger effect = lower value",0.989
same,normalized growth,"locus YDL035C, strain GPR1, stronger effect = lower value",0.992
same,normalized growth,"locus YDL040C, strain nat1, stronger effect = lower value",0.983
same,normalized growth,"locus YDL074C, strain BRE1, stronger effect = lower value",0.946
same,normalized growth,"locus YDL101C, strain DUN1, stronger effect = lower value",0.986
same,normalized growth,"locus YDL134C, strain PPH21, stronger effect = lower value",0.981
same,normalized growth,"locus YDL185W, strain tfp1, stronger effect = lower value",0.972
same,normalized growth,"locus YDL192W, strain arf1, stronger effect = lower value",0.979
same,normalized growth,"locus YDR001C, strain nth1, stronger effect = lower value",0.982
same,normalized growth,"locus YDR069C, strain doa4, stronger effect = lower value",0.954
same,normalized growth,"locus YDR101C, strain arx1, stronger effect = lower value",0.986
same,normalized growth,"locus YDR137W, strain rgp1, stronger effect = lower value",0.821 (active)
same,normalized growth,"locus YDR150W, strain NUM1, stronger effect = lower value",0.997
same,normalized growth,"locus YDR159W, strain sac3, stronger effect = lower value",1.04
same,normalized growth,"locus YDR162C, strain NBP2, stronger effect = lower value",0.989
same,normalized growth,"locus YDR195W, strain ref2",0.94
same,normalized growth,"locus YDR297W, strain sur2, stronger effect = lower value",0.989
same,normalized growth,"locus YDR318W, strain mcm21, stronger effect = lower value",0.977
same,normalized growth,"locus YDR334W, strain swr1, stronger effect = lower value",0.961
same,normalized growth,"locus YDR335W, strain msn5, stronger effect = lower value",0.981
same,normalized growth,"locus YDR388W, stronger effect = lower value",0.98
same,normalized growth,"locus YDR392W, strain spt3, stronger effect = lower value",1.1
same,normalized growth,"locus YDR502C, strain sam2, stronger effect = lower value",0.984
same,normalized growth,"locus YEL003W, strain gim4, stronger effect = lower value",0.976
same,normalized growth,"locus YEL037C, strain rad23, stronger effect = lower value",1
same,normalized growth,"locus YEL061C, strain CIN8 (second series), stronger effect = lower value",0.983
same,normalized growth,"locus YEL061C, strain CIN8, stronger effect = lower value",0.99
same,normalized growth,"locus YER015W, strain faa2, stronger effect = lower value",1.03
same,normalized growth,"locus YER016W, strain bim1, stronger effect = lower value",0.998
same,normalized growth,"locus YER110C, stronger effect = lower value",0.984
same,normalized growth,"locus YER111C, strain swi4, stronger effect = lower value",0.979
same,normalized growth,"locus YER155C, strain BEM2 (second series), stronger effect = lower value",1.02
same,normalized growth,"locus YER155C, strain BEM2, stronger effect = lower value",0.99
same,normalized growth,"locus YER167W, strain BCK2, stronger effect = lower value",0.988
same,normalized growth,"locus YFR010W, strain ubp6, stronger effect = lower value",0.969
same,normalized growth,"locus YGL078C, strain dbp3, stronger effect = lower value",0.967
same,normalized growth,"locus YGL086W, strain mad1, stronger effect = lower value",0.985
same,normalized growth,"locus YGL167C, strain pmr1, stronger effect = lower value",0.974
same,normalized growth,"locus YGL173C, strain kem1, stronger effect = lower value",0.951
same,normalized growth,"locus YGL227W, strain vid30, stronger effect = lower value",0.998
same,normalized growth,"locus YGL240W, strain doc1, stronger effect = lower value",0.982
same,normalized growth,"locus YGL248W, strain PDE1, stronger effect = lower value",0.996
same,normalized growth,"locus YGL253W, strain hxk2, stronger effect = lower value",1.02
same,normalized growth,"locus YGR078C, strain PAC10, stronger effect = lower value",0.99
same,normalized growth,"locus YGR135W, strain pre9, stronger effect = lower value",0.975
same,normalized growth,"locus YGR229C, strain SMI1, stronger effect = lower value",0.99
same,normalized growth,"locus YGR252W, strain gcn5, stronger effect = lower value",1.09
same,normalized growth,"locus YHR013C, strain ard1, stronger effect = lower value",1.03
same,normalized growth,"locus YHR027C, strain rpn1, stronger effect = lower value",1
same,normalized growth,"locus YHR030C, strain SLT2, stronger effect = lower value",1 and 0.948
same,normalized growth,"locus YHR079C, strain IRE1 (second series), stronger effect = lower value",0.974
same,normalized growth,"locus YHR079C, strain IRE1, stronger effect = lower value",0.945
same,normalized growth,"locus YHR094C, strain hxt1, stronger effect = lower value",0.982
same,normalized growth,"locus YHR129C, strain ARP1, stronger effect = lower value",1
same,normalized growth,"locus YHR142W, strain chs7, stronger effect = lower value",0.999
same,normalized growth,"locus YHR200W, strain rpn10, stronger effect = lower value",1
same,normalized growth,"locus YIL066C, strain RNR3, stronger effect = lower value",0.98
same,normalized growth,"locus YIL073C, strain SPO22, stronger effect = lower value",1.01
same,normalized growth,"locus YIL125W, strain kgd1, stronger effect = lower value",0.992
same,normalized growth,"locus YIR030C, strain dcg1, stronger effect = lower value",0.982
same,normalized growth,"locus YJL092W, strain hpr5, stronger effect = lower value",0.985
same,normalized growth,"locus YJL095W, strain BCK1 (second series), stronger effect = lower value",0.988
same,normalized growth,"locus YJL095W, strain BCK1, stronger effect = lower value",0.95 and 0.958
same,normalized growth,"locus YJL115W, strain asf1, stronger effect = lower value",0.984
same,normalized growth,"locus YJL129C, strain trk1, stronger effect = lower value",0.99
same,normalized growth,"locus YJL134W, strain LCB3, stronger effect = lower value",0.994
same,normalized growth,"locus YJL154C, strain vps35, stronger effect = lower value",0.983
same,normalized growth,"locus YJL164C, strain tpk1, stronger effect = lower value",1.04
same,normalized growth,"locus YJL166W, strain qcr8, stronger effect = lower value",0.933
same,normalized growth,"locus YJL168C, strain set2, stronger effect = lower value",0.982
same,normalized growth,"locus YJL187C, strain SWE1 (second series), stronger effect = lower value",0.975
same,normalized growth,"locus YJR043C, strain POL32, stronger effect = lower value",0.985
same,normalized growth,"locus YJR066W, strain TOR1, stronger effect = lower value",0.937
same,normalized growth,"locus YJR075W, strain HOC1, stronger effect = lower value",0.991
